# Screening results deposited in PubChem by several laboratories.
# rCAG binder: r(CAG) repeat RNA binding. inhibition, % at 3 µM. AID 651821. actives 1.3% (n = 370,000). TO-PRO-1 dye displacement fluorescence;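 active = inhibition above the plate cutoff, the mean of all test compounds on that plate plus 3 SD, cut at about 35% in these data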;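 also: higher means more dye released from RNA so lower well fluorescence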
# GRIN3A LBD mod: modulators (binders) of human NR3A ligand-binding domain | Tm shift relative to glycine control, % at 25 µM | actives 2.5% (n = 340,000) | NR3A LBD differential scanning fluorimetry, Tm shift; 0% = protein alone, 100% = glycine-bound protein;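 active = melting temperature shift of at least 10% of the positive control shift, at one fixed dose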
# NadD inh: blocks S. aureus nicotinate mononucleotide adenylyltransferase. inhibition, % at 20 µM. AID 602399. actives 0.78% (n = 360,000). purified NadD enzyme, colorimetric absorbance read-out; in the data active = inhibition above about 26%
# FAS TE block: inhibitors of human fatty acid synthase thioesterase domain; recombinant FAS-TE, OMFH fluorogenic substrate, fluorescence endpoint; AID 602261; inhibition, % at 15 µM; P49327; actives 0.67% (n = 360,000);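 active = compounds whose normalised, plate-corrected inhibition of enzyme fluorescence in the single-dose primary screen is 50% or more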
# Numbers stand for hits; n = inactive; x = no result given. The list is not random: actives were taken first. Their share in the collection is about 4.3%.
SMILES,rCAG binder,GRIN3A LBD mod,NadD inh,FAS TE block
COc1cccc(N2[C@@H](CC(=O)O)c3ccccc3S2(=O)=O)c1,n,n,n,n
CCn1nc(C)c(NC(=O)CCSc2nc(-c3ccco3)cc(C(F)(F)F)n2)c1C,n,557,n,n
O=C(NCc1ccccc1)[C@@H]1CCCN1C(=O)[C@H]1CCCN1C(=O)c1cccc(F)c1,n,x,x,x
Cc1nn2c(-c3ccccc3)c(-c3ccccc3)nc2[nH]c1=O,n,20.2,n,n
Oc1ccc(N=Nc2nc(-c3ccccc3)c(-c3ccccc3)[nH]2)cc1,n,n,n,n
CCOC(=O)C1Oc2ccccc2C(c2ccc(OC)cc2)=C1C(=O)OC (centres undefined),n,13,n,n
O=C(Nc1ccc(F)cc1)Nc1sccc1-c1nc2ccccc2s1,n,31,n,n
Cc1ccccc1Cn1cc(CN2[C@H](C)COc3cc(Br)ccc3S2(=O)=O)nn1,n,x,x,x
CCN(CC)C(=O)CC[C@@H]1CC[C@]2(CCCN(C(=O)C(C)(C)C)C2)O1,n,x,x,x
CCOc1ccccc1C(=O)N[C@H](C(=O)OCc1cc(=O)oc2cc(C)ccc12)C(C)C,n,15,n,n
O=C(Nc1ccc2c(c1)OCCO2)Nc1ccc2c(c1)OCO2,n,n,n,n
Cc1cccc(C2=NN(c3ccc(Br)cc3)[C@@H](C(=O)N3CCOC3=O)[C@@H]2C)c1,n,12,n,n
COC[C@@H]1CCCN1c1cccc2c1S(=O)(=O)N(C1CC1)CC[C@@H](C)O2,n,x,x,x
COc1ccc(N=C2Sc3ccccc3[C@@H]3C[C@H]4[C@H](CON4C)CN23)c(OC)c1,n,x,x,x
COc1cccc(NC(=O)C2CCCN2C(=O)NCc2ccccc2)c1 (centres undefined),n,x,x,x
CCn1nc(NS(=O)(=O)c2cccc3nonc23)c2cc3ccc(C)cc3nc21,x,n,n,n
CCOC(=O)[C@@]12CN(C(=O)OC(C)(C)C)CC=C1N(Cc1ccc(OC)cc1)C(=O)[C@H]2CC(=O)N1CCN(C(=O)c2ccco2)CC1,n,x,x,x
COCCNC(=O)C1CCC(Cn2c(=S)[nH]c3ccccc3c2=O)CC1 (centres undefined),n,n,n,n
COC(=O)c1cc2c(c3c4cc(F)ccc4n(S(=O)(=O)c4ccccc4)c13)C(=O)N(Cc1ccc(N(C)C)cc1)C2,n,x,x,x
O=C(/C=C/c1ccccc1[N+](=O)[O-])NCc1ccc(Cl)cc1,n,n,n,n
O=C(Nc1nccs1)c1ccc(-c2ccc(F)c(Cl)c2)o1,n,13.8,n,n
COc1cc(/C=C(\C#N)c2nc3ccccc3[nH]2)cc(OC)c1O,n,n,n,n
CCOc1ccc(C(=O)Nc2ccc(NC(=O)c3ccco3)c(Cl)c2)cc1Br,n,40,n,n
N#Cc1ccccc1NCCCN1CCC(C(O)(c2ccccc2)c2ccccc2)CC1,n,x,x,x
O=C(Cn1cc(COc2ccccc2C(F)(F)F)nn1)c1ccc(O)cc1,n,n,n,n
SMILES,rCAG binder,GRIN3A LBD mod,NadD inh,FAS TE block
CC(C)C[C@@H](CN1CCC[C@@H]1CN1C(=S)NC[C@@H]1Cc1ccccc1)N1C[C@H](Cc2ccc(O)cc2)N(CCc2ccccc2)C1=S,n,x,n,n
O=C(/C=C\c1ccc(-c2ccccc2)o1)c1ccccc1,n,n,n,n
Cc1ccc(S(=O)(=O)/C(C#N)=C/c2c[nH]c3ccccc23)cc1,n,13.1,n,n
CCOC(=O)c1ccc(NC(=S)N2CCCC(C(=O)N3CCCC3)C2)cc1 (centres undefined),n,11.1,n,n
O=C(NC(=S)Nc1ccccn1)c1ccc([N+](=O)[O-])cc1,n,11,n,n
O=C(COC(=O)c1cccc(N2C(=O)C3CC=CCC3C2=O)c1)c1ccccc1 (centres undefined),n,n,n,n
C/C(=N\OC(=O)c1ccc(Cl)cc1)c1sc(-c2ccccc2)nc1C,n,n,n,n
C=CCN1[C@@H](C)[C@H](c2ccccc2)Oc2cccc(NCC(C)C)c2S1(=O)=O,n,x,x,x
Cc1ccc(-c2cc(C(=O)N/N=C/c3c[nH]c4ccccc34)[nH]n2)cc1,n,27,n,n
CC(=O)CC[C@@H]1CC[C@]2(CCCN(C(=O)C3CCCCC3)C2)O1,n,x,x,x
O=C(Nc1ccc(Cl)cc1Cl)NC1CCN(S(=O)(=O)c2ccc(F)cc2)CC1,n,21,n,n
COc1ccc(Cl)cc1NC(=O)c1cc(-c2ccc(C)cc2O)n[nH]1,n,12.2,n,n
COC(=O)c1ccc(NC(=O)Nc2ccc(F)c(Cl)c2)cc1,n,41.3,n,n
COc1cccc(NC(=O)c2ccc(-c3ccccc3[N+](=O)[O-])o2)c1,n,28,n,n
Fc1ccc(Nc2nc3ccccc3s2)cc1,n,20,n,n
O=C(C[C@H]1C[C@H](C(=O)N2CCCCC2)[C@@]2(CCc3ccccc3)c3[nH]c4cc(-c5ccco5)ccc4c3CCN2C1=O)NCc1ccco1,n,n,51.2,n
CCOC(=O)C1=C(CSc2nc3c(cc2C#N)CN(C)CC3)OC(N)=C(C#N)C1c1ccc(F)cc1 (centres undefined),50.4,n,n,n
COc1ccc(Nc2cc(C)c3cc([N+](=O)[O-])ccc3n2)cc1,n,27.9,n,n
O=C(COC(=O)c1cc(-c2cccs2)nc2ccccc12)NCc1ccco1,n,n,52.4,n
COC(=O)[C@]12C[C@H](CC(=O)NCC3CCCCC3)C(=O)N(CCC3=CCCCC3)C1=C[C@H](C1CCCC1)O[C@@H]2C,n,x,x,x
O=C(Nc1ccccc1Sc1ccccc1)c1ccc(F)cc1,n,18.8,n,n
CCN(CC)C(=O)c1[nH]cnc1C(=O)Nc1ccccc1,n,n,n,n
O=C(N1CCOCC1)N1CC[C@H]2[C@H](CCCN2Cc2cc(F)cc(F)c2)C1,n,x,x,x
O=S(=O)(Nc1ccc(O)c(Sc2nc3ccccc3s2)c1)c1ccc(Cl)cc1,n,16,n,n
Oc1c(C=C2N=c3ccccc3=N2)sc(=S)n1-c1ccc2ccccc2c1,n,17,n,n
SMILES,rCAG binder,GRIN3A LBD mod,NadD inh,FAS TE block
O=C(Cc1ccc(Cl)cc1)Nc1ccccc1Sc1ccccc1,n,15.4,n,n
CC(CNc1ccc(Cl)cc1)(CNc1ccc(Cl)cc1)[N+](=O)[O-],n,25,n,n
CCC(C)c1ccc(NC(=O)CSc2nnc(-c3cccc(C)c3)n2C)cc1 (centres undefined),n,x,x,x
COc1ccc2nc(NC(=O)c3cccs3)sc2c1,n,19.3,n,n
Clc1ccc(-n2c(SCc3cccc4ccccc34)nnc2-c2ccccn2)cc1,n,x,x,x
CC(=O)c1cccc(NC(=O)CCS(=O)(=O)c2cc3c(cc2C)NC(=O)CO3)c1,n,52.7,n,n
O=C(O)C(c1ccccc1)N1C(=O)/C(=C/c2cccs2)SC1=S (centres undefined),n,n,n,n
Cc1cc(C)cc(OCC(C)CN2CCC(C(O)(c3ccccc3)c3ccccc3)CC2)c1 (centres undefined),n,x,x,x
COc1ccc(/C=N/NC(=S)Nc2ccccc2)cc1COc1ccc(Br)cc1,n,11,n,n
COc1ccc(CC(/C=C/c2ccc(F)cc2)c2ccccc2)cc1 (centres undefined),n,x,x,x
